VACV E9 pol inh: vaccinia E9 polymerase processive synthesis inhibition; in vitro processive DNA synthesis, absorbance read-out; stronger effect = lower value; normalized absorbance, % (no concentration beside the values); 46,000 compounds, 0.94% hits; AID 493162; in the data active = normalized absorbance mostly below about 85%, no sharp cut-off; inactive = mostly above about 86%
Numbers without * were called inactive. Many of the other results were omitted from the sample, so hits are more common in it than they were.

SMILES	VACV E9 pol inh
CC(C)C(=O)Nc1ccccc1-c1nc2ccccc2[nH]1	94
CC(C)NC(=O)c1cc(-c2ccc(Cl)cc2)on1	102
CC(C)c1ccc(NC(=O)NC2(C(F)(F)F)Oc3ccccc3O2)cc1	100
CCOC(=O)Cn1cnc2ccccc2c1=O	100
CCOC(=O)Cc1cn2ccsc2n1	105
O=c1cc(-c2ccc(O)cc2)oc2cc(O)cc(O)c12	85*
CN(C)CCNC(=O)c1cc2c(s1)-c1ccc(Cl)cc1SC2	55*
Cc1ccc(C)n1C(CC(=O)O)c1ccsc1 (stereo not drawn)	73*
CCNc1nc2c(C)cccc2s1	104
CC1=NN(c2cccc(C(=O)O)c2)C(=O)/C1=C/c1ccc(-c2cccc(Cl)c2C)o1	51*
COc1ccc2[nH]c(O)c(N=O)c2c1	100
O=C(NCCO)c1nnc(-c2ccc3c(c2)OCO3)o1	103
CC(C)c1ccc([C@@H]2Nc3ccc(C(=O)O)cc3[C@@H]3C=CC[C@@H]32)cc1	23*
COc1ccc(-c2c(C)oc3cc(O)ccc3c2=O)cc1	101
Fc1ccc2nc(Nc3nc4ccc(F)cc4s3)sc2c1	96
O=C1NC(=Nc2ccccc2)S/C1=C\c1ccccc1	88
CCc1c(C#N)c(N)nc(SCC#N)c1C#N	97
Oc1c(Br)cc(Br)cc1C=Nc1ccccc1F	81*
O=C(CNC(=S)N(Cc1ccccc1)Cc1cccs1)NC1CCCCC1	77*
O=C(O)c1ccc(CSCc2ccccc2)o1	92
O=C(Nc1nc2c(Cl)cccc2s1)C1CC1	101
CCN(c1ncnc2nc[nH]c12)C1CCCCC1	100
N=C(N)c1cccc(NC(=O)Nc2cccc(C(=N)N)c2)c1	77*
N#Cc1ccc(S(=O)(=O)Nc2ccccc2Sc2nc3ccc(Cl)cc3s2)cc1	92
CC(C)C(=O)Nc1nnc(-c2ccc(Cl)cc2)s1	100
SMILES	VACV E9 pol inh
OC(CN1CCNCC1)Cn1c2ccccc2c2cc(Br)ccc21 (stereo not drawn)	56*
Cc1ccc2c(c1)c1c(c(=O)n(-c3ccccc3)c(=O)n1CC(=O)c1ccccc1)n2C	94
CN1CCN(CC2CC=CCC2)CC1 (stereo not drawn)	100
CN(C)CCNc1cc(-c2ccncc2)nc2ccccc12	63
CC(=O)N(C(C)=O)c1nccc(-c2c(-c3ccccc3)noc2C)n1	97
CCN(CC)c1ccc(N2C(=O)/C(=C/c3ccccc3)SC2=S)cc1	101
COc1ccc2nc(N(CCN(C)C)C(=O)c3cccs3)sc2c1	95
O=C(O)/C=C/c1ccc(-c2cccc(C(F)(F)F)c2)o1	100
COc1ccc(-c2cc(=O)c3cc(OC(=O)Cc4ccccc4)ccc3o2)cc1	100
CC(C)C(=O)Nc1nnc(-c2ccccc2)s1	60*
c1ccc(CN2CN=C(Nc3nc4ccccc4o3)NC2)cc1	103
Cc1cc(=O)[nH]c(/N=C(\N)Nc2ccccc2)n1	100
O=C(/C=C/c1ccc(Br)o1)/C=C/c1ccc(Br)o1	49*
Cc1cccc(N2C(=O)/C(=C/c3ccc(O)c(O)c3)SC2=S)c1C	100
Cc1cc(C)nc(NC(N)=NCc2ccccc2)n1	98
NNc1nc2ccccc2s1	78*
O=C(NCc1ccccc1Cl)c1ccc2c(Cl)c3c(nc2c1)CCCC3	104
CC(=O)Nc1cc(N)nnc1Cl	99
N#Cc1nc(-c2ccccc2)oc1NCCN1CCCCC1	101
CC12CC[C@@H]3c4ccc(O)cc4CCC3[C@@H]1CCC2=O (stereo partly drawn)	100
C1=C(c2ccccn2)Oc2ccccc2O1	97
Cc1cccc2nc(CSC(=S)NCc3cccnc3)cn12	72*
C=CCN=C(Cc1ccccc1)C1=C(O)CC(C)(C)CC1=O	101
CCOC(=O)N1CCN(C(=O)CCCN2C(=O)/C(=C\c3cccs3)SC2=S)CC1	100
CN1CCN(c2ccc(Nc3ccnc4cc(Cl)ccc34)cc2Cl)CC1	100
SMILES	VACV E9 pol inh
COC(=O)c1ccccc1NC(=O)N1CCC(CN2CCc3ccccc3C2)CC1	84
CCN1CCCC1CNC(=O)c1ccc2c(c1)sc1nc(-c3cccc(OC)c3)cn12 (stereo not drawn)	47*
Cc1c(C)n(Cc2ccccc2)c2ccc(C(=O)OCCN3CCOCC3)cc12	98
COC(=O)c1sccc1S(=O)(=O)N1CCN(c2ncnc3c(C)csc23)CC1	118
CCN1CN=C(Nc2nc(C)c3cc(C)ccc3n2)NC1	49*
COC(=O)c1c(NC(=O)c2ccc(OC)cc2)sc2c1CCN(C)C2	92
O=C(c1cccnc1)N1N=C(C(F)(F)F)CC1(O)c1ccncc1 (stereo not drawn)	100
CCOc1ccc(N(/C=C2\Sc3ccccc3C2=O)C(=O)c2ccc(C)cc2)cc1	100
Cc1ccc(C)n1-c1sccc1C(=O)CC#N	110
ClCC1CCCO1 (stereo not drawn)	102
Cc1nc2c3ccccc3nc(NN3C(=O)CCC3=O)n2n1	102
O=C(O)c1ccccc1N(Cc1ccccc1)C(=O)c1ccco1	100
COc1ccc(OC)c(-c2n(C)c3ccccc3[n+]2C)c1	75
COc1ccc(/C(O)=C/c2nc3ccc(C(=O)N4CCOCC4)cc3[nH]c2=O)cc1OC	80
COc1ccc(NC(=O)c2ccc(COc3ccc(C(C)C)cc3)o2)cc1	100
Cc1ccccc1C=Nc1ccccc1C#N	100
CCOc1cc(/C=N/S(=O)(=O)c2cccs2)cc(Br)c1O	108
CCOC(=O)c1c2ccc(O)cc2n2ccccc12	75*
COc1ccccc1/C=C1\SC(=S)N(c2ccccc2)C1=O	100
CCN(CC)CCOC(=O)C(c1ccccc1)c1ccccc1	103
Cc1ccc(C(=O)CN(Cc2ccccc2)Cc2ccccc2)cc1	110
CCC1(C)Cc2c(sc3nc(SC)n4c(SCc5ccccc5)nnc4c23)CO1 (stereo not drawn)	100
CCOC(=O)c1[nH]c(C(=O)O)c(C(=O)OCc2ccccc2)c1CCC(=O)O	101
CCCC(=O)Nc1cc(Cl)cc(Cl)c1	107
O=C1C2C(C(=O)N1Cc1ccc(F)cc1)C1C=CC2C12CC2 (stereo not drawn)	100
SMILES	VACV E9 pol inh
CCOC(=O)c1c(C)n(-c2ccc(OC)cc2)c2ccc(OC)cc12	100
COc1ccc(C)cc1S(=O)(=O)n1nnc2ccccc21	100
C[n+]1cc(-c2ccc3ccccc3n2)cc2ccccc21	85*
O=C(CSc1ccccc1)Nc1nc2ccc(Br)cc2s1	102
Cc1ccc(NCC(=O)c2ccc(-n3nncc3-c3ccccc3)cc2)cc1	101
COC(=O)/C=C/c1cn(-c2ccccc2)nc1-c1ccc(F)cc1	106
Cn1c(SCc2ccccc2)nc2c([nH]c3ccccc32)c1=O	97
CC1CCN(c2cc(N(C)C)c3noc4c3c2C(=O)c2ccccc2-4)CC1	70*
Cc1ccc(C)n1C(CC(=O)O)c1ccc(F)cc1 (stereo not drawn)	82
CCOC(=O)c1c(C)oc2c1c1c(c3ccccc32)OCN(CCO)C1	74
CC(=O)Nc1ccc(N=Cc2ccc(C)cc2)cc1	100
CCN(CC)C(=O)c1cc(-c2ccco2)nc2ccccc12	87
Cc1cc(NS(=O)(=O)c2ccc(N=Cc3ccccc3O)cc2)no1	98
O=C(O)c1ccc(CS(=O)(=O)c2ccccc2)o1	19*
CN1CCN(CCNC(=O)c2nc(-c3cccnc3)no2)CC1	107
COc1cccc(OCC(=O)Nc2c(C(=O)Nc3ccccc3OC)oc3ccccc23)c1	94
COc1ccc2c(C)nc(/N=C(\N)NC(C)=O)nc2c1	54*
CC(=S)/C=C1\Sc2ccccc2N1C	101
COc1ccc(C(=O)CSc2nc3ccccc3s2)cc1	90

Screens deposited in PubChem BioAssay by ICCB-Longwood Screening Facility, Harvard Medical School.
